G9a block: inhibitors of human histone lysine methyltransferase G9a. Q96KQ7. G9a H3K9 monomethylation, AlphaScreen, 2 h. Potency, µM (highest dose often 102 µM), for inactives: at the top dose activity, negative = inhibition, usual class: inhibitors. 350,000 tested, 8.8% active. AID 504332; note: % is set by controls: 0 for no effect and ±100 for the full control effect; nearly all actives have a fitted effect of over 75% in size
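Signal arises when biotinylated H3K9 peptide, once monomethylated, bridges streptavidin donor and antibody-captured acceptor beads. Enzyme at 20 nM was preincubated 15 min with test compounds; peptide 500 nM and SAM 20 uM then reacted for 2 h.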
HP1b chromo inh: blocks HP1-beta chromodomain binding to methylated histone tails; Potency, µM (top dose mostly 114 µM), inactives show at the top dose activity change, negative = inhibition, most hits filed as inhibitors; P83916; AlphaScreen HP1-beta / biotin-H3K9me3 peptide binding; 390,000 tested, 0.56% active; AID 540317; note: nearly all actives have a fitted effect of over 70% in size
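Compound inhibition of the preformed complex between 50 nM HP1-beta and 50 nM biotinylated H3K9me3 peptide was read by AlphaScreen. Buffer was PBS pH 7.4 with 0.01% Tween-20. Incubations ran 30 min at room temperature, with 10 ug/mL donor/acceptor beads.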
JMJD2A Tudor inh: inhibitors of human JMJD2A Tudor domain. AID 504339. AlphaScreen JMJD2A-Tudor / H3K4me3 peptide binding. 390,000 tested, 4.4% active. Potency, µM (highest dose often 114 µM), for inactives: at the top dose activity change, negative = inhibition, actives largely listed as inhibitors. O75164; note: % is set by controls: 0 for no effect and ±100 for the full control effect; nearly all actives have a fitted effect of over 50% in size
GLS inhibitor: blocks human kidney-isoform glutaminase activity. O94925. GLS enzymatic activity, qHTS titration. Potency, µM (titrated, usually from 45.5 µM), inactives show at the top dose activity change, negative = inhibition, usual class: inhibitors. 410,000 tested, 0.21% active; note: % is set by controls: 0 for no effect and ±100 for the full control effect
Target sequence (O94925 whole entry, looked up, canonical isoform): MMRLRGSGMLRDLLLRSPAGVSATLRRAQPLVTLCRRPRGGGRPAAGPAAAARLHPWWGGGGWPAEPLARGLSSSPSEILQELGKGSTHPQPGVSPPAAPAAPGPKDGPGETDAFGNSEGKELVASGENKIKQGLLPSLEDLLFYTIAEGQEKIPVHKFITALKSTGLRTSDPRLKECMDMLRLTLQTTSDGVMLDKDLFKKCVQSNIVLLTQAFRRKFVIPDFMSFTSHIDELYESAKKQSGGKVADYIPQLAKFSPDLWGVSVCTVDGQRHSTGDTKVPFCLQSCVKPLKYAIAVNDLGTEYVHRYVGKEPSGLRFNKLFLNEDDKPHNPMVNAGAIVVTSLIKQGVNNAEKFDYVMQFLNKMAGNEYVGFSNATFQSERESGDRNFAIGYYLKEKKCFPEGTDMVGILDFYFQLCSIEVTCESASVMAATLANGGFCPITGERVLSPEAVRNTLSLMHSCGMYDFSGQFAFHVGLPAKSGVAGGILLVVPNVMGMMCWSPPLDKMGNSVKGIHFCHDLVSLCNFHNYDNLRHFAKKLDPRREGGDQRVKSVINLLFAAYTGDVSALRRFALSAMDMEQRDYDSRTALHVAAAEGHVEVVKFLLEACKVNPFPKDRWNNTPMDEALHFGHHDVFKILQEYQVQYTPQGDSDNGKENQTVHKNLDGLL
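Compounds were pin-transferred onto hKGA, after which L-glutamine (1 mM solution) and a detection mix of glutamate oxidase, HRP and Amplex Red were added. Initial and 30 min RT fluorescence reads were collected.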
BAZ2B block: blocks human BAZ2B; AlphaScreen BAZ2B-H3K14Ac peptide displacement; Potency, µM (titrated, usually from 114 µM), for the others: top-dose activity change, negative = inhibition, usual class: inhibitors; 360,000 tested, 4.4% active; note: % is set by controls: 0 for no effect and ±100 for the full control effect; nearly all actives have a fitted effect of over 60% in size
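In this displacement format the biotinylated H3(5-23) peptide acetylated at Lys14 serves as ligand at 50 nM, with BAZ2B at 50 nM in PBS pH 7.4 containing 0.01% Tween-20. Donor and acceptor beads are 10 ug/mL final.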
Numbers without * were called inactive; ? = inconclusive; . = no result given; ! = not confirmed by another sample; [ ] = another dose, or the depositor's remark. Rows were chosen to be rich in hits. Some 10% of all compounds tested hit in one or more screens of this group. Calls come from the whole dose curve; as a rule, active = well fitted curve in the direction sought with a large enough effect; inconclusive = small, poorly fitted or top-dose-only effect, or another doubt; inactive = no such curve, though single readings can be large; an effect the other way counts as inactive or inconclusive. Potency is the fitted concentration of half-maximal effect.

SMILES | G9a block | HP1b chromo inh | JMJD2A Tudor inh | GLS inhibitor | BAZ2B block
COc1ccc(C(=O)NN=C2CCCC2)c(OC)c1 | . | 45.2% | -10.6% | 17.1% | -3.3%
CCn1c(CNC(=O)Cc2ccc(OC)cc2)nnc1SCC(=O)c1ccc(Br)cc1 | 0.4% | 6.3% | -17.9% | 12.4% | 4.9%
CC(C)CN(C(=O)COC(=O)c1ccc([N+](=O)[O-])s1)c1c(N)n(Cc2ccccc2)c(=O)[nH]c1=O | ? | 4.3% | -20.9% | 0.5% | -5.8%
S=C(Nc1ccccc1)Nc1nc2ccccc2n1CCOc1ccc(Br)cc1 | ? | -1.2% | ? | -7.7% | 3.16µM*
Cc1ccc(/C=N/n2c(C3CCCCC3)n[nH]c2=S)cc1 | 10µM* | -20.1% | ? | 37.2% | 3.4%
CC1=NN(c2ccccc2)C(=O)C1c1ccccc1 (centres undefined) | -12.9%[59 µM] | -5.1% | -33.6% | 19.6% | -31.8%
CCSC1=C(C#N)C(c2cccc(OC)c2)CC(=O)N1 (centres undefined) | ? | 19.8% | -18.2% | 2.3% | -1.2%
CC1CC(C)CN(CC(=O)N2CCOCC2)C1 (centres undefined) | 8.91µM* | -19.6% | 25.1µM* | 5.1% | 50.1µM*
OC(CNc1ccccc1)Cn1ccc2ccccc21 (centres undefined) | 31.6µM* | ? | 3.98µM* | -3.8% | 35.5µM*
Cc1ccc(-c2cc3nccc(-c4cc([N+](=O)[O-])ccc4O)n3n2)cc1 | -51.0%[59 µM] | 14.2% | -18.3% | 8.91µM* | ?
CNC(=S)N/N=C/c1ccc(N(C)C)cc1 | . | -8.4% | -28.4% | ? | -14.5%
Cc1ccc(Nc2nnc(SCC(=O)c3ccc(Br)s3)s2)c(C)c1 | 11.2µM* | 10.0% | -18.2% | 13.2% | -27.0%
Cc1ccc(NC(=O)N2Cc3ccccc3CC2C(=O)NC(C)(C)C)cc1 (centres undefined) | 12.5% | 41.2% | -3.4% | -0.1% | -5.5%
Cc1ccc(-n2ncc3c(N4CCCCCC4)ncnc32)cc1 | 83.6%[59 µM] | 92.9% | 50.8% | 2.6% | 29.1%
COC(=O)c1cc2c(-c3ccccc3)cc3ccccn3c-2c1C(=O)OC | 12.6µM* | ? | 44.7µM* | 2.2% | 12.6µM*
COc1ccccc1-n1c(CNC(=O)COc2ccccc2)n[nH]c1=S | ? | 21.8% | 7.08µM* | 1.7% | -1.0%
CC1CN(C(=O)N2c3ccccc3Sc3ccccc32)CC(C)O1 (centres undefined) | -42.5%[59 µM] | 16.0% | -13.1% | -3.7% | 89.1µM*
COc1ccc(NC(=O)CCc2c(C)nc3c(-c4ccccc4)c(C)nn3c2C)cc1Cl | -4.7%[59 µM] | 31.8% | 10.1% | 1.8% | 0.5%
CCCNC(=O)C1CCC(Cn2c(=O)c3sccc3n(CC(=O)N3CCCC(C)C3)c2=O)CC1 (centres undefined) | 10.2%[59 µM] | 19.0% | -9.7% | 7.3% | -3.6%
CCOc1ccc2nc(N3CCCC(C(=O)NCCCN4C(C)CCCC4C)C3)sc2c1 (centres undefined) | 39.8µM* | 40.6% | -23.7% | 2.7% | ?
CCNc1nc(NCC)nc(N2CC(=O)N(CC(=O)OCC)C2=N)n1 | . | 25.8% | 5.2% | 7.1% | .
COc1ccc2c(c1)c(=O)c(C(=O)c1ccccc1)cn2Cc1ccc(C)cc1 | -12.8% | 12.5% | -28.4% | 15.2% | -27.6%
O=C1Nc2c(c(=O)[nH]c(=O)n2-c2ccc(F)cc2)C1(NS(=O)(=O)c1ccc(Cl)cc1)C(F)(F)F (centres undefined) | 3.7%[59 µM] | 21.9% | -4.5% | -1.6% | -3.2%
O=C(CCN=C1NS(=O)(=O)c2ccccc21)OCC(=O)c1ccccc1Cl | 56.2µM* | 10.0% | -14.9% | 4.8% | 0.2%
CCOCCCNC(=O)c1ccccc1NC(=O)C1=C(C)OCCS1 | 8.1% | 27.1% | -8.7% | 9.4% | 7.8%
SMILES | G9a block | HP1b chromo inh | JMJD2A Tudor inh | GLS inhibitor | BAZ2B block
CCN1CCN(CCCOc2ccc(Cl)cc2Br)CC1 | . | ? | 22.4µM* | 2.9% | 20µM*
COc1cc(C2C(C#N)=C(N)Oc3cc(C)oc(=O)c32)cc2c1OCO2 (centres undefined) | ? | 18.6% | -14.5%[57.1 µM] | -6.7% | 56.2µM*
N#Cc1cccn1-c1nccs1 | 29.9% | 20.0% | -2.4% | 13.0% | ?
CCN1C(=O)/C(=C2\Sc3ccccc3N2CC)OC1=S | 7.4% | 10.5% | ? | 8.6% | 9.2%
O=C(N/N=C/C=C/c1ccco1)C(O)c1ccccc1 (centres undefined) | . | -6.4% | 56.2µM* | -4.5% | .
COc1ccccc1-n1c(SCC(=O)Nc2ccc(F)cc2)nc2c(c1=O)SCC2 | 50.1µM* | 18.8% | -19.0% | 0.9% | -29.1%
CCn1c(O)c(/C=N/N=C/c2ccc(OC)cc2)c2cc(C3=NNC(=O)CC3)ccc21 | . | 18.9% | -6.5% | 7.0% | -10.6%
Cn1cccc1CC(=O)N/N=C/c1ccc([N+](=O)[O-])cc1 | 50.1µM* | ? | ? | 3.9% | ?
CN(Cc1ccon1)C(=O)CC1C(=O)NCCN1Cc1ccccc1C(F)(F)F (centres undefined) | 0.4%[12.7 µM] | 36.7% | -18.1% | 1.7% | 3.0%
C(=C\c1ccco1)/C=N/n1cnnc1 | 39.8µM* | 30.1% | -12.9% | -0.2% | -4.4%
Cc1ccc(-n2c3c(c(=O)[nH]c2=O)C(NS(=O)(=O)c2ccc(Cl)cc2)(C(F)(F)F)C(=O)N3)cc1 (centres undefined) | 50.1µM*! | 25.1% | -10.7% | -4.8% | -3.7%
O=C(CC(c1ccc(F)cc1)c1ccco1)N1CCCC1 (centres undefined) | 39.8µM* | 32.4% | -19.9% | 2.1% | 6.8%
CC=CC1=C(C(=O)O)N2C(=O)[C@H](NC(=O)[C@H](N)c3ccc(O)cc3)[C@@H]2SC1 | ? | . | . | 23.6% | .
O=C(CSc1nc2ccccc2[nH]1)NCc1ccc2c(c1)OCO2 | 25.1µM* | 14.9% | -2.0% | 1.4% | -9.3%
CN(Cc1nccn1C)C(=O)CC1C(=O)NCCN1Cc1ccccc1C(F)(F)F (centres undefined) | 50.1µM* | 18.3% | -15.8% | -0.8% | -16.8%
O=C(NCCCc1cnc[nH]1)NCCCN(Cc1ccc(Cl)c(Cl)c1)c1ccc(Br)cn1 | . | . | 50.1µM* | . | .
O=C(Nc1ccc(S(=O)(=O)Nc2cnc3ccccc3n2)cc1)c1ccc(Cl)cc1Cl | . | -11.5% | -5.7% | -0.5% | .
CCOc1ccc(N2CC(C(=O)N3CCCc4ccccc43)CC2=O)cc1 (centres undefined) | -39.4%[59 µM] | 15.7% | -16.2% | -10.0% | -4.4%
Cc1cc(Cl)ccc1NC(=O)CCC(=O)N/N=C/c1cc([N+](=O)[O-])ccc1O | -0.7% | 28.4% | 0.7% | -11.2% | 6.0%
COc1ccc(N(C(=O)/C=C\C(=O)Nc2ccc(C)cc2)C(C(=O)NCc2ccco2)c2ccc(C)cc2)cc1 (centres undefined) | 14.1µM* | 7.8% | ? | -3.5% | -19.7%
CCOC(=O)c1sc(N)nc1C(C)(C)C | 15.8µM* | 0.2% | -6.2%[11.4 µM] | -6.1% | 9.3%
